# Laboratory results: article PMC4336329 (PLoS ONE, 2015)
# Out of some 310,000 compounds screened, about 14,000 (4.5%) showed an effect of 50% or more. Effects have a minus sign here. This is one part of a sample in which strong results are shown more often than they occur.
# Biological target: human ether-à-go-go-related gene (hERG) potassium channel (human, UniProt Q12809)
# Assay: primary screen, population patch clamp on CHO cells stably expressing hERG; higher = less effect of the substance
# 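Further: peak tail current of the secondary pulse compared with the same well before compound.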
# Chain of human ether-à-go-go-related gene (hERG) potassium channel (Q12809 whole entry, looked up): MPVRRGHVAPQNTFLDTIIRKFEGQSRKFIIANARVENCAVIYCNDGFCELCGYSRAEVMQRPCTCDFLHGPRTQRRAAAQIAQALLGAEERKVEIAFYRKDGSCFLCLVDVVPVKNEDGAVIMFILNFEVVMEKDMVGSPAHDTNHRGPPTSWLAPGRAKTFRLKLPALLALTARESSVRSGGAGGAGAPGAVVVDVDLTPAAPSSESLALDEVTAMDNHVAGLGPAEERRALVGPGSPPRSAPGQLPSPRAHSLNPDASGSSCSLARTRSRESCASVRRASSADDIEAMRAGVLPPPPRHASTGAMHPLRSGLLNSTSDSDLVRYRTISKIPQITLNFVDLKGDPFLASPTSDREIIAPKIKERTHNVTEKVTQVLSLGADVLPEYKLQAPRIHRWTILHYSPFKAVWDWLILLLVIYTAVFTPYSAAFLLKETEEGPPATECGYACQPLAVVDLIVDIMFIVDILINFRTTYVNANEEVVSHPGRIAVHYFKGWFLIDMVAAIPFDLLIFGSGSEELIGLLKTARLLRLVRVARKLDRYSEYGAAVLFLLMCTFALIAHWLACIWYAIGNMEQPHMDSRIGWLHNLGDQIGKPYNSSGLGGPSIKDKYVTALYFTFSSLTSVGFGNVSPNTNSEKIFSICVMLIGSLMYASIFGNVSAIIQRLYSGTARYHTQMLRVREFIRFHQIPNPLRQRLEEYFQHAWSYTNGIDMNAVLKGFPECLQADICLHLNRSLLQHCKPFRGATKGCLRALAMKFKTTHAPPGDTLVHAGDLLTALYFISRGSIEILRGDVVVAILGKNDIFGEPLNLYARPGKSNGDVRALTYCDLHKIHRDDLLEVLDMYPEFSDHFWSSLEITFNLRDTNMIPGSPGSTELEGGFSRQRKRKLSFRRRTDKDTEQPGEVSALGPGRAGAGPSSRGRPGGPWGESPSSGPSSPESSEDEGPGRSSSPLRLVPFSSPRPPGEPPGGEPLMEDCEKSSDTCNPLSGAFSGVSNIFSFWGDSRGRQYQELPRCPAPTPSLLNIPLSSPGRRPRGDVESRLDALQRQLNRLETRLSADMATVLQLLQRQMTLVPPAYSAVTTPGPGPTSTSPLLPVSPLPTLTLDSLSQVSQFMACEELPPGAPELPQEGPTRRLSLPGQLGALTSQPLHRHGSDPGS
row,SMILES,"hERG current change (%, negative = inhibition) at 10uM [%]"
1,COc1cc2nc(N(CCN(C)C)C(=O)c3ccc4ccccc4c3)sc2cc1OC.Cl,-40.8
2,CCCn1c(N)c(N(CCOC)C(=O)c2ccc([N+](=O)[O-])c(C)c2)c(=O)[nH]c1=O,35.8
3,CN(C)C1=NCCN1CCc1cccc(F)c1,-8.41
4,Cn1cc([C@@H]2C[C@H]3CN(Cc4cccc(Cl)c4)C(=O)[C@]34CCCN24)c2ccccc21,-72.7
5,CCC(=O)Oc1ccc(C(=O)Nc2ccccc2C(=O)NCC(C)C)cc1,15.6
6,O=C1Nc2ccc(Br)cc2C(c2ccccc2)=NC1O (centres unmarked),13.1
7,Cn1c(N2CCN(c3ccccn3)CC2)nc2c1c(=O)n(Cc1ccc(Cl)cc1)c(=O)n2C,-18
8,CCC(Sc1ccc2nnc(CCNS(=O)(=O)c3ccc(OC)cc3)n2n1)C(=O)OC (centres unmarked),-10.7
9,O=C(Cn1cnc2ccccc21)Nc1ccc(C(=O)O)cc1.O=C(O)C(=O)O,-71.4
10,Cn1cnnc1SCC(=O)NN(c1ccccc1)c1ccccc1,28.6
11,C=CCOc1ccccc1CN1CCC(Oc2cc(C(=O)NC3CC3)ccc2OC)CC1,-72.2
12,CCCCn1c(N)c(N(CCOC)C(=O)CSCc2ccc(C)cc2)c(=O)[nH]c1=O,13.4
13,C/C(O)=C(\C#N)P(=O)(c1ccccc1)c1ccccc1,11.6
14,CCC1=NC(c2ccccc2OC)N(O)C1(C)C (centres unmarked),15.9
15,Nc1c(C(=O)NCC2CCCO2)c2nc3ccccc3nc2n1Cc1ccco1 (centres unmarked),10.5
16,O=C(/C=C/c1ccc2c(c1)OCO2)c1c(O)n(CCc2ccccc2)c(=O)[nH]c1=O,1.79
17,Cc1nc2cc(NC(=O)COc3ccccc3C#N)ccc2n1-c1ccccc1,-4.85
18,O=C(CSc1nc(-c2ccco2)cc(C(F)(F)F)n1)N1CCSCC1,-19.9
19,COc1ccccc1N1CCN(C(=O)C2CCCN(S(=O)(=O)c3ccc(C)cc3)C2)CC1 (centres unmarked),-38.3
20,O=C(Cc1ccc(Br)cc1)NC1CCN(Cc2ccccc2)CC1,-56
21,COc1ccc(-c2nnc(CSc3nc4ccccc4c(=O)n3CC3CCCO3)o2)cc1OC (centres unmarked),-49
22,CCOC(=O)/C=c1\s/c(=C\c2ccc(C(=O)OC)cc2)c(=O)n1CC(=O)Nc1ccccc1.Cl,19.5
23,Cn1c(N2CCCC2)nc2c1c(=O)n(Cc1ccc(F)cc1)c(=O)n2C,0.592
24,Cc1nn(-c2ccccc2)c(N)c1Sc1ccccc1[N+](=O)[O-],-26.7

row,SMILES,"hERG current change (%, negative = inhibition) at 10uM [%]"
1,COc1ccccc1NC(=O)CSc1ncn(-c2ccccc2)n1,-41.1
2,CN1CCC(N(C)C(=O)/C=C/c2cn(-c3ccccc3)nc2-c2cccs2)CC1.Cl,-22.3
3,O=C(NC(=S)Nc1ccc(CN2CCOCC2)cc1)c1ccc2c(c1)OCCO2,-13.9
4,CCN1CCN(S(=O)(=O)c2cccc3nsnc23)CC1,-5.57
5,CCCCCCn1c(CN2CCN(C(=O)c3ccco3)CC2)nc2c1c(=O)n(C)c(=O)n2C,-65.8
6,CCOC(=O)N1CCC(NC(=O)C2CCCN(C(=O)c3cc4sccc4n3C)C2)CC1 (centres unmarked),-5.34
7,Oc1ccc(Br)cc1/C=N/n1c(COc2ccccc2)n[nH]c1=S,16.5
8,O=C(Nc1cccnc1Oc1ccc(Cl)cc1)c1cccc2ccccc12,3.61
9,CCN1CCN(C(=O)c2ccc(CS(=O)Cc3ccc(C)cc3)o2)CC1 (centres unmarked),11
10,O=C(C1CCN(Cc2ccccc2O)CC1)N1CCN(Cc2ccc3c(c2)OCO3)CC1,-23
11,O=C(CN1CCN(C(=O)c2c(F)cccc2F)CC1)Nc1ccccc1C(F)(F)F,-20.9
12,COc1ccc(CCn2c(=N)c(C(=O)NCCN3CCOCC3)cc3c(=O)n4ccccc4nc32)cc1OC,-32.5
13,NC(CSCc1ccccc1Cl)C(=O)O (centres unmarked),0.173
14,O=C(CNC(=O)N1CC(=O)Nc2ccccc21)Nc1nccs1,12
15,CCOC(=O)N1CCN(C(=O)CSc2nc(-c3cccc(C)c3)ns2)CC1,-38.8
16,CCN(CC)c1ccc(C(=S)NCc2ccccc2)cc1,13
17,CCCCCCCNC(=O)C1(CC2CC(c3cccc(Br)c3)=NO2)CCN(C(=O)c2ccccc2)CC1 (centres unmarked),-71
18,Cc1ccccc1OCC(O)Cn1c(NCc2ccco2)nc2c1c(=O)n(C)c(=O)n2C (centres unmarked),-52.1
19,O=C(Nc1ccc(F)cc1)C1CCN(c2ncnc3c2nc2n3CCCCC2)CC1,-7.35
20,O=C(NCc1ccc(OC(F)(F)F)cc1)C1CC2Cn3c(nc4ccccc43)C2N1c1ccccc1 (centres unmarked),-61.3
21,COc1cc(CNCc2ccccn2)ccc1OCc1cccc(Cl)c1.Cl,-54
22,COc1ccc(S(=O)(=O)N2CCOCC2)cc1NC(=O)CSc1ncnc2ccccc12,-50.4
23,O=C(Cn1cc2c(n1)CCCC2)Nc1ccccc1Br,1.06
24,Cc1ccc(C(=O)Nc2nnc(S(=O)(=O)N3CCN(c4ccc(F)cc4)CC3)s2)cc1,2.59

row,SMILES,"hERG current change (%, negative = inhibition) at 10uM [%]"
1,CCCN1CCN(C2CCCCC2NS(=O)(=O)c2ccccc2)CC1 (centres unmarked),-44.7
2,O=C(CN1CCC(C(=O)c2ccc(F)cc2)CC1)NCc1ccccc1F,-39.6
3,Cc1[nH]nc2c1C1(C(=O)Nc3ccc([N+](=O)[O-])cc31)C(C#N)=C(N)O2 (centres unmarked),24.9
4,Cc1cc(Br)ccc1NC(=O)CN(C)C(=O)CCSc1ccc(F)cc1,0.468
5,CCCn1c2ccccc2c2cnn(CC(=O)NCCCOC)c(=O)c21,-1.43
6,CCOc1cc(CNc2ncc(-c3ccc(OC)cc3)n2C)ccc1O.O=C(O)C(=O)O,-48.3
7,CCOC(=O)c1ccc(NC(=O)c2sc3nc4n(c(=O)c3c2C)CCC4)cc1,8.82
8,Nc1cccc(-c2cc3ccccc3oc2=O)c1,6.38
9,O=C(NCc1nc2ccccc2[nH]1)C1=C[C@H](c2coc3ccccc3c2=O)C[C@H](OCCCCO)O1,-50.7
10,CN1C(=O)N(C)C(=O)C2(Cc3cc([N+](=O)[O-])ccc3N3CCN(C(=O)c4ccccc4)CC32)C1=O (centres unmarked),-65
11,Cc1cc(C)n2ncnc2n1,2.2
12,CCCNc1nc2c(c(=O)[nH]c(=O)n2C)n1CCc1ccccc1,4.04
13,Cc1ccc(O)c(-c2cc(C(=O)Nc3c(C)n(C)n(-c4ccccc4)c3=O)[nH]n2)c1,8.4
14,COc1cccc(C(=O)NN2C(=S)N(c3ccccc3)C(=O)C2CC(N)=O)c1 (centres unmarked),16.2
15,O=C(CSCc1ccccc1)Nc1ccccc1,8.79
16,CC(C)C[C@@]12C(=O)N(c3cccc(Cl)c3)C(=O)N1[C@H](c1ccc(Cl)cc1)[C@@H]1C(=O)N(C3CCCCC3)C(=O)[C@@H]12,11.2
17,C/C(=C\c1ccc(Cl)cc1)C(=O)c1c(C)cc(C)[nH]c1=O,9.59
18,O=C(C1=C[C@@H](c2ccc(C(F)(F)F)cc2)C[C@@H](OCCCCO)O1)N1CCN(Cc2ccccc2)CC1,-60.6
19,Cc1ccc(CNC(=O)c2cc3c(=O)n4ccccc4nc3n(Cc3ccco3)c2=N)cc1,-75.5
20,Cc1ccc2nc3c(cc(C(=O)NCCc4ccccc4)c(=N)n3CCCN3CCOCC3)c(=O)n2c1,-80.6
21,Cc1ccc(-c2cc(C(=O)N3CCOCC3)c3cc(C)ccc3n2)cc1,-4.82
22,Cc1ccc(N(C(=O)CNC(=O)c2ccco2)C(C(=O)NC2CCCC2)c2cccnc2)c(C)c1 (centres unmarked),10.1
23,c1ccc(-c2nc(NCc3ccco3)c3ccccc3n2)nc1,-62.9
24,Cc1ccc(S(=O)(=O)N2CCOCC2)cc1C(=O)OCCOc1cccc(Cl)c1,-9.45

row,SMILES,"hERG current change (%, negative = inhibition) at 10uM [%]"
1,COc1ccc(NC(=S)Nc2ccc3cn[nH]c3c2)cc1,-11.9
2,CCOC(=O)C1(Cc2ccccc2)CCN(Cc2csc(C(C)=O)c2)CC1,-24.2
3,COc1cc(/C=N/NC(=O)c2ccc(O)cc2)ccc1OCC(=O)Nc1cccc([N+](=O)[O-])c1,10.3
4,CCCn1nnc(NC(=O)c2ccc(-c3cc(Cl)ccc3Cl)o2)n1,6.96
5,CN(C(=O)COc1cc(=O)n(C)c2ccccc12)c1ccc(Cl)cc1,-29.2
6,CCN1CCN(c2nc(-c3ccccc3Cl)nc3ccccc23)CC1.Cl,-69.9
7,CCOC(=O)C1CCCCN1C(=O)CCc1c(C)nc2ncnn2c1C (centres unmarked),1.42
8,CCN1CCN(C(c2cccs2)C(C)NC(=O)c2ccccc2)CC1 (centres unmarked),-1.79
9,CCOc1ccc(C(=O)c2cnc3ccccc3c2N2CCN(CC)CC2)cc1,-65.5
10,O=C(CCc1nnc2n(Cc3ccc(Cl)cc3)c(=O)c3ccccc3n12)NCCN1CCCC1,-75.8
11,[N-]=C=C1C(=S)NC(=O)[C@H]([n+]2ccccc2)[C@H]1c1ccc(Cl)cc1,15.9
12,CCOC(=O)C1=C(O)CSC1=Nc1ccc(C)cc1,-4.86
13,COc1ccccc1-c1nnc2n1N=C(c1ccc(O)c(O)c1)CS2,-0.453
14,Cc1cc2cc(C#N)c(SCC(=O)Nc3nonc3C)nc2cc1C,-0.0959
15,N#CCC(=O)Nc1ccc(C(=O)OCC(=O)C23CC4CC(CC(C4)C2)C3)cc1,12.7
16,CC(C)Oc1ccc(C(=O)Nc2ccc(N3CCCCC3)cc2)cc1,-2.32
17,O=C(NC1CCCc2c1cnn2-c1cc(F)cc(F)c1)c1ccncc1 (centres unmarked),-64.1
18,Cc1ccc(OCC(=O)N2CCc3ccccc3C2)c(C)c1,-16.1
19,C/C(=N\NC(=O)c1nc2ccccn2c1C)c1cccc([N+](=O)[O-])c1,-23.4
20,Cc1cccc(NS(=O)(=O)c2c(C(=O)N3CCCC3)c(C)n(C)c2C)c1,18.1
21,Cc1ccc(Cn2c(=O)c3ccccc3n3c(CCC(=O)NCCN4CCOCC4)nnc23)cc1,-19.5
22,CCc1ccc(NC(=O)c2ccccc2Br)cc1,-11.2
23,COc1ccc(CC2(CO)CCN(Cc3cc4ccccc4o3)CC2)cc1,-52.2
